# Results: PubChem BioAssay
# The source made the active and inactive calls. Unless noted, the rule behind the calls is not given here.
# How the values were obtained:
# [1] = resazurin metabolic signal in HepG2 cells – cell-based, resazurin fluorescence, 24 h, PK04 Diversity Set, profiling panel (AID 1172); conditions: HepG2 viability, higher = more signal
# [2] = budding yeast growth changes without added modifier – OD600, strain BY4716, 24 h, basal condition, primary screen (AID 1173); conditions: S. cerevisiae BY4716 growth, OD600, 24 h; higher = more signal, called active from +8 up or from −8 down
# [3] = viability profiling in MM1S myeloma cells – cell-based, resazurin fluorescence, basal, 24 h, PK04 Diversity Set, profiling panel (AID 1174); conditions: higher = more signal, called active from +8 up or from −8 down;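 note: MM1S multiple myeloma cell line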
# [4] = molecular target: Dihydroorotate dehydrogenase (quinone), mitochondrial (Plasmodium falciparum (isolate 3D7)) (UniProt Q08210); experiment: inhibition of P. falciparum DHODH – biochemical, C-terminal His tag, absorbance 600 nm, primary screen (AID 1175); conditions: PfDHODH enzyme, DCIP absorbance 600 nm; higher = more signal, called active from +8 up or from −8 down;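 note: recombinant parasite enzyme with a five histidine tag at its C terminus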
# Sequence of Dihydroorotate dehydrogenase (quinone), mitochondrial (Plasmodium falciparum (isolate 3D7)) (Q08210 whole entry, looked up): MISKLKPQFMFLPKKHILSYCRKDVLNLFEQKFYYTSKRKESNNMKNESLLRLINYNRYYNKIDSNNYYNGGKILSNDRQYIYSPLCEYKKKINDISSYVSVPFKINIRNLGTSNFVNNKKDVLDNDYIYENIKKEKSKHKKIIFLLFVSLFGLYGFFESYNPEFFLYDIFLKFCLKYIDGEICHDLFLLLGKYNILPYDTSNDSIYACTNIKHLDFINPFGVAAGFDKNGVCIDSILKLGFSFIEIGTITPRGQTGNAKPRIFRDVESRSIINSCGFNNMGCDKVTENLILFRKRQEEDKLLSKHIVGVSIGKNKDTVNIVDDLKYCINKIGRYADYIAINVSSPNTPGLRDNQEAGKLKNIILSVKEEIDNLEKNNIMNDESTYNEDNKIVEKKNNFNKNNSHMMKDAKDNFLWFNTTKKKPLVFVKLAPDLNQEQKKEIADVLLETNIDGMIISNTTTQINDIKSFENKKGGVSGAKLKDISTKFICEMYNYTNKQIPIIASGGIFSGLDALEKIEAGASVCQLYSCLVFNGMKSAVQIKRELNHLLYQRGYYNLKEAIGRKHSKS
# [5] = inhibition of PAO1 biofilm formation – strain PAO1, LB-PBS medium, absorbance 600 nm, primary screen (AID 1176); conditions: P. aeruginosa PAO1 growth/biofilm, A600, 12 h; higher = more signal
# [6] = growth modulation of vineyard yeast isolate – strain RM11-1a, OD600, basal, 24 h, primary screen (AID 1177);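 note: cultures grown under basal conditions with no added stressor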; conditions: S. cerevisiae RM11-1a growth, OD600, 24 h; higher = more signal, called active from +8 up or from −8 down
# [7] = growth of efflux-deficient E. coli DRC39 – strain DRC39, OD650, 24 h, E. coli filamentation inducers, primary screen (AID 1178);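 note: growth measured as culture turbidity by optical density at 650 nm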; conditions: E. coli DRC39 acrAB, higher = more signal, called active from +8 up or from −8 down
# [8] = growth of efflux-deficient E. coli DRC39 – strain DRC39, OD650, 48 h, E. coli filamentation inducers, primary screen (AID 1179);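 note: screen aims at cell division blockers that make cells filament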; conditions: E. coli DRC39 delta-acrAB growth, higher = more signal, called active from +8 up or from −8 down
# [9] = viability profiling in RPMI8226 myeloma cells – cell-based, resazurin fluorescence, basal, 24 h, PK04 Diversity Set, profiling panel (AID 1180); conditions: higher = more signal;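 note: RPMI8826 multiple myeloma cell line at 5000 cells per well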
# [10] = molecular target: E3 ubiquitin-protein ligase XIAP (Homo sapiens) (UniProt P98170); experiment: small molecules binding XIAP protein – biophysical, small-molecule microarray, fluorescence 635 nm, primary screen (AID 1181); conditions: higher = more signal;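 note: score merges 667 nm emission and signal to noise over triplicate slides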
# Sequence of E3 ubiquitin-protein ligase XIAP (Homo sapiens) (P98170 whole entry, looked up, the tested form may be a part): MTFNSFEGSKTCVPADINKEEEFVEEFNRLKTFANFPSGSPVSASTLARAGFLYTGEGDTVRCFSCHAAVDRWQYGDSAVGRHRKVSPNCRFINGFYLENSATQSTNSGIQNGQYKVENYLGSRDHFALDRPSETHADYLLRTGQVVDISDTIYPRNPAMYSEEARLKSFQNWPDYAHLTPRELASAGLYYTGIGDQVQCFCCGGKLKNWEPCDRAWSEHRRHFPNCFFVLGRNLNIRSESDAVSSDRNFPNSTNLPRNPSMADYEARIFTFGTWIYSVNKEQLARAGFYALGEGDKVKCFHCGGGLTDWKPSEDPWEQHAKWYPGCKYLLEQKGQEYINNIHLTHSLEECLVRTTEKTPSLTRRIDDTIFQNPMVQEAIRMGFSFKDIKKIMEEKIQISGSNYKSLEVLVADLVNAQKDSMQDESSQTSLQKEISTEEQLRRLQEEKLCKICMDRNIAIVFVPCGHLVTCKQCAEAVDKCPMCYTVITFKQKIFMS
# [11] = test system: XIP peptide (Xip251-270) binding; experiment: XIP fragment 251-270 binding compounds – biochemical, small-molecule microarray, fluorescence 635/667 nm, 0.1 µg/mL protein, primary screen (AID 1182); conditions: fluorescent protein binding, 635 nm, higher = more signal, called active from +8 up or from −8 down
# [12] = test system: XIP peptide (Xip251-270); experiment: compounds binding XIP fragment 251-270 – biochemical, small-molecule microarray, fluorescence 635/667 nm, 0.5 µg/mL protein, primary screen (AID 1183); conditions: fluorescence 635 nm, higher = more signal
# [13] = blood-stage malaria parasite viability loss – strain 3D7, DAPI fluorescence, 100 nL, primary screen (AID 1184);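 note: parasites grown inside human red blood cells in medium with human serum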; conditions: P. falciparum 3D7 growth, 3 d, higher = more signal
# [14] = molecular target: Homeobox protein Hox-A13 (Mus musculus) (UniProt Q62424); experiment: disruptors of Hoxa13 oligonucleotide interaction – biochemical, fluorescence polarization, labeled oligonucleotide, primary screen (AID 1185); conditions: Hoxa13:DNA binding, 15 min, higher = more signal, called active from +8 up or from −8 down
# Sequence of Homeobox protein Hox-A13 (Mus musculus) (Q62424 whole entry, looked up): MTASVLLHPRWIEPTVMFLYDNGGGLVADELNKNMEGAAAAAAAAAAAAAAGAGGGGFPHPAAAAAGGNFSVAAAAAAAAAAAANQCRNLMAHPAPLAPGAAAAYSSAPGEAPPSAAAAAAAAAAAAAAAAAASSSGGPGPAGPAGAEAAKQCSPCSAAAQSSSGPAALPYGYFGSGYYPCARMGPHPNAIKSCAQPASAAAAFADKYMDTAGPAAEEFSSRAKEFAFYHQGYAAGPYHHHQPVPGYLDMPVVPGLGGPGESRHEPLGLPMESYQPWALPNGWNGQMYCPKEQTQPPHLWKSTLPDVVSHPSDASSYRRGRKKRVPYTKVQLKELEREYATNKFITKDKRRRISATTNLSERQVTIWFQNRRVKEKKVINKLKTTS
# [15] = blockers of DNA damage checkpoint Chk1 activation – imaging, HeLa, hydroxyurea, phospho-Chk1 antibody, percent positive cells, primary screen (AID 1186); conditions: hydroxyurea-induced phospho-Chk1 immunofluorescence imaging, higher = more signal
# [16] = blockers of DNA damage checkpoint Chk1 activation – imaging, HeLa, hydroxyurea, phospho-Chk1 nuclear intensity, primary screen (AID 1187); conditions: hydroxyurea-induced phospho-Chk1 immunofluorescence imaging, higher = more signal
SMILES,z-score [1],z-score [2],z-score [3],composite z-score [4],z-score [5],z-score [6],z-score [7],z-score [8],z-score [9],composite z-score [10],composite z-score [11],composite z-score [12],z-score [13],z-score [14],z-score [15],z-score [16]
COCC(=C=CC[C@H](O)c1ccccc1OCCO)CCO,-0.504,-0.547 (inactive),-0.251 (inactive),-0.799 (inactive),0.26 (inactive),0.338 (inactive),-0.135 (inactive),-0.113 (inactive),-0.672,-0.252,2.87 (inactive),-0.501,-0.549,-2.98 (inactive),0.387 (inactive),-0.186 (inactive)
CC(C)CNC(=O)[C@@]1(Cc2ccccc2I)c2ccccc2C(=O)N(Cc2ccccc2C(F)(F)F)[C@H]1c1ccc(CO)cc1,-0.165,0.428 (inactive),-0.0663 (inactive),0.366 (inactive),-0.0528 (inactive),0.0567 (inactive),-0.188 (inactive),0.588 (inactive),-0.0359,-0.271,1.43 (inactive),0.875,-0.538,-1.78 (inactive),0.172 (inactive),0.345 (inactive)
CC[C@@H]1C=C(C(=O)O)[C@H](c2ccc(C)cc2)N1S(=O)(=O)c1ccc(C)cc1,0.675,0.174 (inactive),0.0178 (inactive),-1.85 (inactive),-0.433 (inactive),-0.66 (inactive),-0.303 (inactive),0.637 (inactive),-0.0794,0.0701,-0.143 (inactive),0.468,1.14,-1.69 (inactive),0.723 (inactive),0.909 (inactive)
COC(=O)c1c(CC[C@@H](CO)NC(=O)N[C@@H](Cc2ccccc2)Cn2cc(-c3ccccn3)nn2)oc(C(=O)N2CCOCC2)c1C(=O)OC,0.482,-0.239 (inactive),0.475 (inactive),0.138 (inactive),-0.476 (inactive),1.3 (inactive),0.506 (inactive),0.327 (inactive),0.277,0.23,0.53 (inactive),0.0134,-0.671,-2.7 (inactive),0.101 (inactive),0.0064 (inactive)
COCCOC(=O)N1C(=O)[C@@]2(c3ccccc31)[C@H](c1ccc(OCCO)cc1)N1[C@H](c3ccccc3)[C@H](c3ccccc3)OC(=O)[C@H]1[C@@H]2C(=O)N1CCc2cc(OC)c(OC)cc2C1,-0.14,1.57 (inactive),0.102 (inactive),-2.08 (inactive),1.79 (inactive),2.94 (inactive),0.43 (inactive),0.736 (inactive),0.994,-0.153,0.933 (inactive),0.919,-2.15,2.01 (inactive),0.147 (inactive),0.0081 (inactive)
COc1ccc(C(O)C2C=CC3C(=O)N(C)C(=O)C3N2N(c2ccccc2)c2ccccc2)c2ccccc12 (centres undefined),-1,0.618 (inactive),-1.57 (inactive),0.231 (inactive),0.447 (inactive),0.588 (inactive),-0.546 (inactive),-0.225 (inactive),-1.14,0.239,0.742 (inactive),0.763,0.889,-2.84 (inactive),0.436 (inactive),0.15 (inactive)
CN(C)CCCC[C@@H]1NC(=O)[C@H]2C[C@@H](C(=O)NCCCCCN)[C@@H](c3cccc(OCCO)c3)N2C1=O,0.306,-0.7 (inactive),0.606 (inactive),-0.997 (inactive),0.118 (inactive),-0.629 (inactive),0.139 (inactive),-0.386 (inactive),0.932,0.0101,2.88 (inactive),0.84,-0.419,-2.91 (inactive),0.658 (inactive),0.729 (inactive)
C[N+](C)(C)CCCCCCNC(=O)[C@H]1C[C@H]2C(=O)N[C@@H](Cc3ccccc3)C(=O)N2[C@H]1c1cccc(OCCO)c1,0.384,0.0938 (inactive),0.313 (inactive),-1.22 (inactive),0.255 (inactive),0.548 (inactive),0.395 (inactive),0.551 (inactive),0.23,-0.144,0.875 (inactive),0.817,-0.463,-5.91 (inactive),0.685 (inactive),0.484 (inactive)
CCOC(=O)[C@H]1C/C=C/C[C@H](C(=O)OCC)C(=O)O[C@H]2[C@@H](OC)O[C@H](CO)[C@@H](OC(=O)c3ccc(Br)cc3)[C@@H]2OC1=O,-0.349,-0.775 (inactive),-1.77 (inactive),-1.88 (inactive),0.787 (inactive),0.807 (inactive),0.612 (inactive),0.485 (inactive),-2.49,-0.283,0.146 (inactive),-0.103,-1.11,-1.2 (inactive),-0.0241 (inactive),0.237 (inactive)
